Test [1] in a line: ATG_GRE_CIS: Attagene CIS-FACTORIAL HepG2 Assay for human Glucocorticoid Response Elements (GRE) (AID 2282947). Particulars: HepG2 GRE cis-reporter, Attagene multiplex mRNA; actives raise or lower the signal. An outline of the steps:
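Transiently transfected HepG2 cells carrying GRE cis-reporter units (endogenous TF activity) dosed 24 h; reporter mRNA quantified by RT-PCR, 6-FAM labelling, HpaI digestion and capillary electrophoresis. Bidirectional fit versus DMSO baseline.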

Test [2] can be described thus: ATG_ISRE_CIS: Attagene CIS-FACTORIAL HepG2 Assay for human Interferon Regulatory Factor 1 (IRF1) binding to an Interferon-Stimulated Response Element (ISRE) (AID 2282948). Particulars: HepG2 ISRE cis-reporter (Attagene), mRNA transcription readout; actives raise or lower the signal. An outline of the steps:
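Cell-based cis-reporter assay; HepG2; 24 h exposure; reporter mRNA by RT-PCR plus capillary electrophoresis fluorescence; activity in either direction scored relative to DMSO.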

A short description of test [3]: ATG_M_32_CIS: Attagene CIS-FACTORIAL HepG2 Assay for M32 Transcription Factor (Internal Marker) (AID 2282949).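 Also: background control marker of the multiplexed CIS panel rather than a real target.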 Particulars: HepG2 Attagene cis-factorial M32 reporter, mRNA; actives raise or lower the signal. In outline:
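Fluorescent capillary electrophoresis peaks of HpaI-digested, FAM-labelled RT-PCR reporter products give the signal. Source: transiently transfected human liver HepG2 cells, 24 h after chemical dosing; bidirectional fitting against DMSO.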

The nature of test [4]: ATG_M_06_CIS: Attagene CIS-FACTORIAL HepG2 Assay for M06 Transcription Factor (Internal Marker) (AID 2282950). Particulars: HepG2 Attagene CIS-FACTORIAL M06 internal marker reporter; actives raise or lower the signal. An outline of the steps:
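HepG2 cells transiently transfected with cis-regulated multiple reporter transcription units were exposed to chemical for 24 h; reporter mRNA was quantified by RT-PCR, 6-FAM primer labelling, HpaI digestion and capillary electrophoresis, fitted bidirectionally against DMSO.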

Test [5] has as its target Hypoxia-inducible factor 1-alpha (Homo sapiens) (UniProt Q16665). Kind of test: ATG_HIF1a_CIS: Attagene CIS-FACTORIAL HepG2 Assay for human Hypoxia Inducible Factor 1 (HIF1A) (AID 2282951). Particulars: HepG2 Attagene cis-factorial HIF1a reporter transcription; actives raise or lower the signal. An outline of the steps: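 Dosed 24 h, transfected HepG2 cells yielded total RNA whose reporter transcripts were RT-PCR-amplified and sized by capillary electrophoresis using fluorescent labelling; DMSO defined baseline, with gain and loss of signal both fitted.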

Test [6] deals with Hepatocyte nuclear factor 6 (Homo sapiens) (UniProt Q9UBC0). In words: ATG_HNF6_CIS: Attagene CIS-FACTORIAL HepG2 Assay for human Hepatocyte Nuclear Factor 6 (HNF6) (AID 2282952). Particulars: HepG2 Attagene cis-factorial HNF6 reporter transcription; actives raise or lower the signal. An outline of the steps: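 HepG2 cells transiently transfected with cis-element-driven multiple reporter transcription units, dosed 24 h; reporter mRNA quantified by RT-PCR, FAM primer extension, HpaI digestion and capillary electrophoresis; bidirectional fit versus DMSO baseline.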

Test [7] in a line: ATG_MRE_CIS: Attagene CIS-FACTORIAL HepG2 Assay for human Metal Responsive Element (MRE) (AID 2282954). Particulars: HepG2 MRE cis-reporter transcription, Attagene multiplex; actives raise or lower the signal. An outline of the steps:
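HepG2 cells transiently transfected with cis-element-driven reporter units; mRNA measured 24 h after dosing. Reporter transcripts quantified by RT-PCR, FAM labelling, HpaI digestion and capillary electrophoresis; bidirectional fit versus DMSO.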

Test [8] in a line: ATG_PBREM_CIS: Attagene CIS-FACTORIAL HepG2 Assay for human Phenobarbital-responsive Enhancer Module (PBREM) (AID 2282955). The following applies: HepG2 PBREM cis-reporter, Attagene multiplexed transcription; actives raise or lower the signal. An outline of the steps: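 Transfected liver-derived HepG2 cells exposed 24 h; PBREM reporter transcript quantified via RT-PCR and capillary electrophoresis, with activity in either direction referenced to DMSO.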

The target of test [9] is Heat shock factor protein 1 (Homo sapiens) (UniProt Q00613). In words: ATG_HSE_CIS: Attagene CIS-FACTORIAL HepG2 Assay for human Heat Shock Transcription Factor 1 (HSE) (AID 2282953). The following applies: HepG2 HSE cis-reporter, Attagene RNA transcription; actives raise or lower the signal. An outline of the steps: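 HepG2 cells transiently transfected with multiple reporter transcription units under cis-regulatory promoter control, measuring endogenous transcription factor activity. After 24 h chemical exposure, reporter mRNA quantified by RT-PCR, fluorescent labelling, HpaI digestion and capillary electrophoresis; bidirectional fit versus DMSO.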

The values that follow come from PubChem BioAssay (EPA / NIEHS).

SMILES strings stand for the structures. Calls of active or inactive are those of the source. The calls were made as follows: active = hit-call score of the fitted dose curve at least 0.9, where 1 is the maximum; inactive = score below 0.9.

Hypoxia-inducible factor 1-alpha (Homo sapiens), sequence (Q16665 whole entry, looked up): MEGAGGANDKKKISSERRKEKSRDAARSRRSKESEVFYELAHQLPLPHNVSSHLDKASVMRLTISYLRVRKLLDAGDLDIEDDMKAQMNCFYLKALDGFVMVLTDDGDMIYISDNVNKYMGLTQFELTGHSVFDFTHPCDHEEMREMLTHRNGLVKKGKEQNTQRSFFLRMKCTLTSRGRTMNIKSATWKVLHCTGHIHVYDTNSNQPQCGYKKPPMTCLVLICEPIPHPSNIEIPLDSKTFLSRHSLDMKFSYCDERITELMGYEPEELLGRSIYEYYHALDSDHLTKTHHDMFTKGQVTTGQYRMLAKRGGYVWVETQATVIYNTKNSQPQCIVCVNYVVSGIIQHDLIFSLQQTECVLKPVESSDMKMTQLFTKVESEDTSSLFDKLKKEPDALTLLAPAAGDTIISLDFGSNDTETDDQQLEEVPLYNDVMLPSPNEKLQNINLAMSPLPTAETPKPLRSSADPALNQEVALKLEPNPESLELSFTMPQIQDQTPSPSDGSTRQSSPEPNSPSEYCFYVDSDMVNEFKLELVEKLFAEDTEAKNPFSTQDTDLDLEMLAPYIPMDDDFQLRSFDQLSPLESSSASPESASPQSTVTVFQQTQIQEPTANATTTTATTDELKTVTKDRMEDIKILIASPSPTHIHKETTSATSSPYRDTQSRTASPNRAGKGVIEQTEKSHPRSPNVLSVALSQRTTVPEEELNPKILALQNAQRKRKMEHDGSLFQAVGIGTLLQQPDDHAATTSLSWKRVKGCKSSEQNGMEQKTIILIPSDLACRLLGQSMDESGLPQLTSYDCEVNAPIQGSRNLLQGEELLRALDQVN
Heat shock factor protein 1 (Homo sapiens), sequence (Q00613 whole entry, looked up): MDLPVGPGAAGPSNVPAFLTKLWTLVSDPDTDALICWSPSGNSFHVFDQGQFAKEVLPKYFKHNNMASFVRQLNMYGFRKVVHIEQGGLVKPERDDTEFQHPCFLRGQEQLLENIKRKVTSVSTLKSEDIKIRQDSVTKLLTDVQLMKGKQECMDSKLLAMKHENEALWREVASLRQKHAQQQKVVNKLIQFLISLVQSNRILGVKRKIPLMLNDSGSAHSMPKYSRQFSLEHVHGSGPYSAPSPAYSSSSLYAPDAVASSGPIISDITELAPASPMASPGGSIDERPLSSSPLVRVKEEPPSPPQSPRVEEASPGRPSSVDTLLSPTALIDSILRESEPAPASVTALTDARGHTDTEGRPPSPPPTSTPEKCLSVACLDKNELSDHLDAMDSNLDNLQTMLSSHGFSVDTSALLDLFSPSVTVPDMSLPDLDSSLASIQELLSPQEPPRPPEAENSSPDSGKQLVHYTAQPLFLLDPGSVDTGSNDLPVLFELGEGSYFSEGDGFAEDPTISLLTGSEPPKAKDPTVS
Hepatocyte nuclear factor 6 (Homo sapiens), sequence (Q9UBC0 whole entry, looked up): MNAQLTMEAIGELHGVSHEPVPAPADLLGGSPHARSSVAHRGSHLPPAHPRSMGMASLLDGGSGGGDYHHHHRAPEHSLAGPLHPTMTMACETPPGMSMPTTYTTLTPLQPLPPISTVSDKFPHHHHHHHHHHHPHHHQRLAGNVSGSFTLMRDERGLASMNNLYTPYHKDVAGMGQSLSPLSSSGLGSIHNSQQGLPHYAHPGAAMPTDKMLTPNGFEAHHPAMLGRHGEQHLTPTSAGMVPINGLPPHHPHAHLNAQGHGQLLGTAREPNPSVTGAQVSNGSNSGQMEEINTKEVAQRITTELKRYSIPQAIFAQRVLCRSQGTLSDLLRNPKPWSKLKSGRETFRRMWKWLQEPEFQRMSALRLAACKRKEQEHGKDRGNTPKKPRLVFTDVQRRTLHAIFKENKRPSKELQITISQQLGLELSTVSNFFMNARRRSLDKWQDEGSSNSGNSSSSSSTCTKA

Regarding `CCCCN`, the compound was called inactive in test [1], in [2], in test [3], in test [4], in [5] and in test [6]. Further, the compound was classed as inactive in [7] and in [8].

`ClCCCl`: the call in test [1], in [2], in [3], in [4], in [5] and in test [6] was inactive. Moreover, the outcome in [9], in test [7] and in test [8] was inactive.

With `O=C1CCCCCCCCCCOCCCCO1`, the compound was called inactive in test [1], in test [2], in test [3], in test [4], in [6] and in [8]. The concentration at half-maximal activity (AC50) (in general, the concentration at which the activity in the assay is half-maximal) in [5] was 179 µM (active); in [7] it was 180 µM (active).

In the case of `S=C(S)NCCNC(=S)S`, the result in test [1], in [2], in test [3], in test [4], in [5] and in test [6] was inactive. Also, the outcome in test [9] and in test [7] was inactive.

Regarding `Nc1ccc(S(=O)(=O)O)c(N)c1`, the compound was classed as inactive in test [1], in [2], in test [3], in test [4], in test [5] and in [6]. For the same compound, the compound was classed as inactive in test [9] and in [7].

Turning to `NC(=O)Nc1ccc(Cl)cc1`, the outcome in test [1], in [2], in test [3], in [4], in [5] and in test [6] was inactive. In addition, the compound was classed as inactive in [7] and in [8].

As for `CCO[Si](CCCS)(OCC)OCC`, the outcome in [1], in [2], in test [3], in [6], in [9] and in [7] was inactive. Moreover, in test [5], the half-maximal activity concentration (AC50) was 28.4 µM (active).

With `CCCCCCC#CC(=O)OC`, the result in test [1], in test [2], in [3], in test [4], in test [6] and in test [9] was inactive. For the same compound, the compound was classed as inactive in test [7] and in [8].

As for `CC[C@]12CCCN3CCc4c(n(c5ccccc45)[C@@](O)(C(=O)OC)C1)[C@@H]32`, the call in test [1], in test [2], in test [3], in test [4], in [6] and in [7] was inactive. Also, the AC50 in test [9] was 159 µM (active).

In the case of `CC(C)(C)NC(N)=O`, the compound was classed as inactive in [1], in [2], in test [3], in test [4], in test [5] and in [6]. For the same compound, the compound was called inactive in test [7] and in test [8].

As to `O=C(O)CN(CCN(CC(=O)O)CC(=O)O)CCN(CC(=O)O)CC(=O)O`, the call in [1], in [2], in test [3], in test [4], in test [6] and in test [9] was inactive. For the same compound, the outcome in test [7] and in test [8] was inactive.

Turning to `O=C(O)c1cccc(C(F)(F)F)c1`, the compound was classed as inactive in [1], in [2], in test [3], in test [4], in test [6] and in test [7].

Take `CCCCCC=CCC(=O)OC`: the call in test [1], in test [2], in [3], in test [4], in [6] and in [9] was inactive. Besides, the call in [7] was inactive.

On to `CCCCC(CC)COC(=O)/C=C\C(=O)OCC(CC)CCCC` (configuration not stated), for which the compound was called inactive in [1], in test [2], in [3], in [4] and in test [8]. Further, the AC50 in test [5] was 21.2 µM (active); in test [6] it was 171 µM (active).

`O=C(Oc1ccccc1)c1ccc(O)cc1`: the result in test [1], in [2], in [3], in [6], in [9] and in [7] was inactive. In [5], the concentration at half-maximal activity (AC50) was 176 µM (active).

For the compound `Cc1cccc(C)c1[N+](=O)[O-]`, the compound was called inactive in test [1], in test [2], in test [3], in [4], in test [6] and in [9]. Besides, the call in test [7] was inactive.

As for `CC1=CCC(O)(C(C)C)CC1` (configuration not stated), the call in [1], in [2], in [3], in test [4], in test [6] and in test [9] was inactive. In addition, the outcome in [8] was inactive.

For the compound `CN(C)C(=N)N=C(N)N`, the compound was classed as inactive in test [1], in [2], in test [3], in test [4], in test [5] and in test [6]. Also, the result in [7] and in test [8] was inactive.

As to `CC(C)=CCC[C@](C)(O)[C@@H]1CC=C(C)CC1`, the compound was called inactive in [1], in test [2], in test [3], in test [4], in test [6] and in [7]. The result in [8] was inactive.

For `O=C(Cl)c1cccc(C(=O)Cl)c1`, the result in test [1], in [2], in test [3], in test [5], in [6] and in test [9] was inactive.

As for `CC(=O)[O][Al][O]C(C)=O`, the compound was called inactive in test [1], in test [2], in test [3], in test [4], in [6] and in test [7]. The outcome in test [8] was inactive.

For `CCC(=O)OCc1ccccc1`, the compound was classed as inactive in test [1], in [2], in test [3], in [4], in test [5] and in [9]. The outcome in test [7] was inactive.

As for `Nc1cc([N+](=O)[O-])ccc1O`, the outcome in [1], in test [2], in [3], in [4], in test [5] and in [6] was inactive. Further, the result in [7] and in [8] was inactive.

With `CC1CC(OC(=O)c2ccccc2O)CC(C)(C)C1` (configuration not stated), the call in test [1], in test [2], in [3], in test [4], in test [6] and in [9] was inactive. Also, the outcome in [8] was inactive.

For `Cc1ccc2ccccc2n1`, the compound was classed as inactive in [1], in test [2], in test [3], in test [4], in test [5] and in [6]. Moreover, the outcome in [7] and in test [8] was inactive.

Regarding `FC1(F)C(F)(F)C(F)(F)C2(F)C(F)(C1(F)F)C(F)(F)C(F)(F)C1(F)C(F)(F)C(F)(F)C(F)(F)C(F)(F)C12F` (configuration not stated), the outcome in test [1], in test [2], in [3], in test [5], in test [6] and in test [9] was inactive. In addition, the result in test [7] and in test [8] was inactive.

For the compound `C=C[C@@H](C)CCC=C(C)C`, the call in [1], in test [2], in test [3], in [4], in test [6] and in test [9] was inactive. The result in [7] was inactive.

For the compound `NC(N)=NC(=O)c1nc(Cl)c(N)nc1N`, the compound was called inactive in test [1], in test [3], in test [4], in [6], in test [9] and in [7]. Moreover, in test [8], the result was inactive. Also, the concentration at half-maximal activity (AC50) in test [2] is 157 µM (active).

As for `O=C1OC2(c3cc(Br)c(O)c(Br)c3Oc3c2cc(Br)c(O)c3Br)c2c(Cl)c(Cl)c(Cl)c(Cl)c21`, the outcome in [1], in test [2], in test [3], in [4] and in [5] was inactive. Also, in [7], the concentration at half-maximal activity (AC50) is 19.1 µM (active).

Consider `CCC/C=C/C=O`, for which the result in test [1], in test [2], in test [3], in test [4], in test [5] and in test [7] was inactive. Moreover, the result in test [8] was inactive.
